Source: PubChem
GALK inh: inhibitors of human galactokinase; P51570; Potency, µM (top dose mostly 57.5 µM), for the others: top-dose activity change, negative = inhibition, usual class: inhibitors; Purified GALK, Kinase-Glo residual ATP luminescence; 270,000 tested, 0.007% active
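Quantitative HTS: GALK 5 nM, ATP 35 uM, galactose 100 uM, 1 h room temperature, then luciferase-based ATP detection.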
TrxR1 substrate: substrates of rat thioredoxin reductase 1; O89049; purified TrxR1 substrate turnover, NADPH consumption readout; Potency, µM (top dose mostly 114 µM), without a hit: at the top dose activity change, negative = substrate turnover; 390,000 tested, 0.01% active; AID 588456; note: nearly all actives have a fitted effect of over 50% in size
Target sequence (O89049 whole entry, looked up): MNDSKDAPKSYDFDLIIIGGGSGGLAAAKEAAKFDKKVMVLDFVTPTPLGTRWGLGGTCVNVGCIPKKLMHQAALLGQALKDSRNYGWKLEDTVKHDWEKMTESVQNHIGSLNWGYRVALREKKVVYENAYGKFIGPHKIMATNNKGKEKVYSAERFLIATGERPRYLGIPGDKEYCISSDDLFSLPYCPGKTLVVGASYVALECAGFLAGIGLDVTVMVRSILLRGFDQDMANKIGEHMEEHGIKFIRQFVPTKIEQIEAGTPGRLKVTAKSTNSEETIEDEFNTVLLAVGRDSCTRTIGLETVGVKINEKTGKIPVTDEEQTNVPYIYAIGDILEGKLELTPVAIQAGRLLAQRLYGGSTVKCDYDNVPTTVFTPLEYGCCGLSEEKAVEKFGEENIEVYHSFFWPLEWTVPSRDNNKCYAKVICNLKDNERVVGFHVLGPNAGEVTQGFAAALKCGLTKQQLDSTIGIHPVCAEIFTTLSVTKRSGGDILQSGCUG
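Rat TrxR1, dispensed at 90 nM, was prereduced with 400 uM NADPH (final) for 5 min at ~22 deg C, then incubated with compound 15 min before 400 uM selenite. A first-read NADPH fluorescence drop versus no-compound background flagged substrates.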
Anesthetic bind: binds horse apoferritin like a general anesthetic; P02791; AID 485281; 350,000 tested, 0.074% active; Potency, µM (top dose mostly 77.5 µM), inactives show top-dose activity change, negative = displacement, usual class: inhibitors; apoferritin/1-aminoanthracene competitive binding, fluorescence; note: nearly all actives have a fitted effect of over 20% in size
Target sequence (P02791 2-175 limits assumed): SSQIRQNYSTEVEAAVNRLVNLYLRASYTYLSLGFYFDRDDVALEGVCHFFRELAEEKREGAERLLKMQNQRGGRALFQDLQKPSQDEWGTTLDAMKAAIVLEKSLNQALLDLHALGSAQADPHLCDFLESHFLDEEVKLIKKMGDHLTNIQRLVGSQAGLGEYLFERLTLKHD
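Apoferritin-based anesthetic binding model; compound displacement of fluorescent 1-AMA measured as endpoint fluorescence after 10 minutes at room temperature, scaled to free-ligand and complex controls.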
IDH1 R132H inh: human IDH1 R132H inhibition; O75874; IDH1-R132H enzyme, NADPH consumption, diaphorase/resazurin fluorescence; Potency, µM (highest dose often 76.6 µM), inactives show at the highest dose activity change, negative = inhibition, hits mostly inhibitors; 390,000 tested, 0.093% active; AID 602179; note: nearly all actives have a fitted effect of over 65% in size
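IDH1-R132H (0.5 ug/mL dispensed) in pH 7.5 Tris buffer was preincubated 30 min with compound, then given a substrate mix of 0.016 mM NADPH and 2 mM alpha-KG for 80 min at room temperature; remaining NADPH was read by diaphorase/resazurin fluorescence.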
PKM2 act: increases activity of human pyruvate kinase M2. P14618. purified PKM2, Kinase-Glo ATP luminescence, activation; response scale: 0% is enzyme alone, no compound. Potency, µM (top dose mostly 57.5 µM), inactives show top-dose activation, usual class: activators. 260,000 tested, 0.34% active; note: nearly all actives have a fitted effect of over 55% in size
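Kinase-Glo luminescence reports ATP generated from ADP (0.1 mM) and PEP (0.5 mM) by purified hPK-M2 after 1 h at room temperature, pH 7.2 imidazole buffer; intermediate enzyme activity allows detecting inhibitors and activators.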
rTrxR1 inhibitor: rat TrxR1 inhibition | recombinant rTrxR1, NADPH fluorescence consumption, selenite substrate | Potency, µM (series often up to 114 µM), for inactives: top-dose activity change, negative = inhibition, most hits filed as inhibitors | 390,000 tested, 1% active; note: nearly all actives have a fitted effect of over 65% in size
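Rat TrxR1 (90 nM in the dispensed reagent) was pre-reduced with 400 uM NADPH for 5 min at room temperature, then incubated with compound for 15 min. After 400 uM selenite was added, NADPH fluorescence (Ex 340/Em 450 nm) was followed for 8 min.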
Numbers without * were called inactive; ? = inconclusive; . = no result given; ! = not active in a repeat; [ ] = dose if it differs, or a comment. Only some compounds are listed: those with a hit (about 1.3% of all), similar ones and a draw of the others. Calls come from the whole dose curve; as a rule, active = well fitted curve in the direction sought with a large enough effect; inconclusive = small, poorly fitted or top-dose-only effect, or another doubt; inactive = no such curve, though single readings can be large; an effect the other way counts as inactive or inconclusive. % is set by controls: 0 for no effect and ±100 for the full control effect; potency is the fitted concentration of half-maximal effect.

SMILES	GALK inh	TrxR1 substrate	Anesthetic bind	IDH1 R132H inh	PKM2 act	rTrxR1 inhibitor
c1cncc(-c2nc(-c3ccco3)cs2)c1	0.6%	13.1%[57.1 µM]	-16.3%	0.3%	5.9%	35.5µM*
CCOC(=O)c1nnn(-c2nonc2-n2cccc2)c1CN1CCC(C)CC1	.	1.2%	?	16.1%	-6.5%	-0.6%
Cc1cc(Sc2nc(N)ncc2[N+](=O)[O-])ncn1	4.2%	9.8%[57.1 µM]	-7.3%	10.8%	-0.6%	1.58µM*
CSc1nc(SCCO)c2sc3nc(-c4ccco4)c4c(c3c2n1)CC(C)(C)OC4	1.5%	1.7%	?	-6.9%	15.4%	56.2µM*
CCN(c1ccc(OC)cc1)S(=O)(=O)c1ccc2[nH]c(=O)ccc2c1	.	-10.8%	-14.0%	-3.5%	.	11.6%
CN(Cc1ccccc1)c1ccc(/C=C/c2sc3ccccc3[n+]2C)cc1	.	-6.0%	.	.	.	-2.5%
CN(C)c1ccc(/C=C/c2cc3ccccc3c[n+]2C)cc1	.	-14.8%	.	.	.	-24.5%
CN1CC(c2ccccc2)C2(SC(=S)N(Cc3ccco3)C2=O)C12C(=O)Nc1ccccc12 (configuration not stated)	-0.1%	8.1%[57.1 µM]	?	-0.7%	-8.9%	4.6%
CCOC(=O)C1CCC(CN(Cc2ccc(OC)cc2)S(=O)(=O)c2ccc(F)c(C(=O)Nc3c(C)cccc3C)c2)CC1 (configuration not stated)	.	6.9%[57.1 µM]	2.3%	3.0%	.	34.3%[57.1 µM]
CCC(C)Nc1ccc(NC(C)CC)cc1 (configuration not stated)	.	?	.	6.0%	.	20µM*
O=C(CC(=O)c1cc(Cl)ccc1O)c1ccccc1	2.0%	3.5%	-9.8%	2.0%	4.4%	-5.4%
Cc1ccc(N2C(=O)CC(Sc3cccs3)C2=O)cc1 (configuration not stated)	.	-5.6%	?	2.2%	4.3%	79.4µM*
COc1ccc(C)cc1N(C)C(=O)c1sc2nc3n(c(=O)c2c1C)CCCCC3	.	-4.3%	390.2%	-6.2%	.	79.4µM*
CC1CC(C)(C)Nc2ccc(N=O)cc21 (configuration not stated)	6.3%	-3.6%[57.1 µM]	-20.6%	26.7%	.	0.891µM*
Cn1ccsc1=NC(=O)c1ccc(S(C)(=O)=O)c([N+](=O)[O-])c1	5.1%	-13.5%	0.6%	-0.3%	8.4%	56.2µM*
CC(C)c1cc2c(c(O)c1O)[C@@]13CCCC(C)(C)C1CC2OC3=O (some centres not stated)	.	3.6%	?	-2.0%	9.5%	15.8µM*
O=C(CCN1C(=O)/C(=C/c2cccs2)SC1=S)Nc1cccc(O)c1	10.6%	-11.1%	-17.4%	-8.0%	5.01µM*	-19.8%
N#CC1=C(N)C(C#N)(C#N)C(c2ccc[nH]2)C2CCCC=C12 (configuration not stated)	-0.4%	5.6%	5.6%	7.9%	3.5%	11.2µM*
CCN(CC)C(=O)c1cc([N+](=O)[O-])cc2c1-c1ccc([N+](=O)[O-])cc1C2=C(C#N)C#N	2.7%	-4.4%	-5.3%	3.1%	1.1%	25.1µM*
O=C(Nc1ccc2ccccc2c1)c1nc(S(=O)(=O)Cc2ccccc2F)ncc1Cl	.	-5.1%	.	.	.	10µM*
Cc1nc(-c2ccc(Cl)cc2)sc1CCNC(=O)c1ccc(C(F)(F)F)cc1	.	8.9%[57.1 µM]	-4.8%	-15.2%	.	11.9%[57.1 µM]
COc1ccc(-c2cc(C(C)=O)c(C)n2CCC(=O)NCc2ccc(F)cc2)cc1	.	5.4%[57.1 µM]	1.9%	0.0%	.	19.5%[57.1 µM]
Cc1ccc(C(C(=O)NC2CCCC2)N(Cc2ccc(F)cc2)C(=O)c2csnn2)o1 (configuration not stated)	5.4%	-7.6%[57.1 µM]	?	-3.1%	1.9%	-8.3%[57.1 µM]
COc1cc(NC(=S)Nc2ccc(S(=O)(=O)N3CCOCC3)cc2)cc(OC)c1OC	-1.6%	9.7%	-18.7%	-0.9%	-6.5%	14.1µM*
CC1(C)COC(c2ccc(F)c([N+](=O)[O-])c2)=N1	0.1%	-9.0%	-6.0%	-8.9%	-5.8%	17.8µM*
SMILES	GALK inh	TrxR1 substrate	Anesthetic bind	IDH1 R132H inh	PKM2 act	rTrxR1 inhibitor
COc1ccc(C(O)(CCN2CCCCC2)C2CCCCC2)cc1 (configuration not stated)	10.9%	14.9%[57.1 µM]	-9.9%	-0.9%	.	2.82µM*
N#CC(C#N)=Cc1cn(-c2ncc(C(F)(F)F)cc2Cl)c2ccccc12	0.0%	-15.0%[57.1 µM]	-3.3%	8.9%	-1.2%	15.8µM*
OCC[N+]1(CCc2ccccc2)CCOCC1	.	7.5%	.	.	.	23.3%
O=C(OCC(=O)N1N=C(c2ccc(Cl)cc2)CC1c1ccco1)c1cccnc1 (configuration not stated)	.	-0.2%	.	2.1%	.	7.08µM*
COc1cc2nc(Cl)nc(NC3CCN(Cc4ccccc4)CC3)c2cc1OC	.	-7.6%	.	.	.	-11.2%
Cc1ccc(CCNC(=O)CS(=O)Cc2nc(-c3cccs3)oc2C)cc1 (configuration not stated)	-1.5%	-1.7%	-10.1%	-3.4%	-4.0%	14.1µM*
COc1ccc(CCNC(=O)C(=O)NCC(c2cccs2)S(=O)(=O)c2ccccc2)cc1 (configuration not stated)	.	-7.9%[57.1 µM]	45.1%	10.5%	.	-0.7%[57.1 µM]
O=C(/C=C/Sc1ccccc1)c1ccc(Cl)cc1	-2.0%	-5.1%	-17.0%	9.5%	-10.8%	39.8µM*
CCOc1ccc(C2CC(=O)Nc3c2c(=O)[nH]c2ncnn32)cc1 (configuration not stated)	.	4.5%	0.9%	10.5%	.	17.2%
O=c1oc(-c2ccccc2)cc(Cl)c1Cl	-9.4%	13.5%[57.1 µM]	-2.8%	2.0%	.	5.62µM*
O=S(=O)(NCCc1csc2nc(-c3ccc(Cl)cc3)nn12)c1ccc(Oc2ccccc2)cc1	.	-5.5%[57.1 µM]	-8.0%	-12.2%	.	6.3%[57.1 µM]
CCCOc1ccc(N2C(=O)CC(SCCN)C2=O)cc1 (configuration not stated)	3.0%	0.0%	7.9%	5.6%	2.4%	79.4µM*
O=C(c1ccccc1)c1cc(Cl)ccc1N1C(=O)C=CC1=O	9.5%	7.2%	-18.3%	-5.0%	25.1%	0.794µM*
Cc1ccc(-c2noc(-c3nnn(CC(=O)Nc4ccc(C)c(Cl)c4)c3N)n2)cc1	.	-4.3%	3.2%	.	.	6.2%
CCN(CC)CCC=C(c1cccs1)c1cccs1	.	13.4%	.	9.4%	.	22.4µM*
CC(=O)c1ccc(OC2C(O)COC2/C=C/c2ccc(Cl)cc2)cc1 (configuration not stated)	.	.	-6.4%[15.3 µM]	.	.	.
COc1ccc(S(=O)(=O)n2nc(-c3ccco3)nc2NCc2ccc(N(C)C)cc2)cc1	.	-1.5%	-1.2%	0.0%	.	11.4%
COc1ccccc1CNC(=O)C1CCCN(c2nc3ccccc3n3cccc23)C1 (configuration not stated)	.	-6.5%	-9.5%	-15.0%	.	15.9%
CC(=O)N1CN(CCCn2ccnc2)Cc2c1sc1c2CCCC1	-0.8%	5.7%[57.1 µM]	-17.7%	1.9%	-6.8%	8.7%[57.1 µM]
